The source of these data is PubChem BioAssay (NCATS).

Results filed as inconclusive are left out.

One assay in a line: qHTS Assay for Lipid Storage Modulators (AID 1519). Particulars: Drosophila S3 cells, BODIPY lipid droplet/cell ratio, laser cytometry; measured here: cell count channel max response; cells loaded with oleic acid. The essentials:
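Cells seeded at 5,000 per well were treated with compounds over a concentration series and loaded with oleic acid (400 uM, as added). Lipid droplet fluorescence (488 nm excitation, 500-530 nm channel) was read by laser-scanning cytometry and normalized to 20 uM Triacsin C.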
A general note: Quantitative high-throughput screening tests each substance at several concentrations.
With `N#Cc1ccc(CN2CC[C@@]3(CCCN(C(=O)Oc4ccccc4)C3)C2)cc1`, the max response was found to be 20.4%.
For the molecule `O=C(Oc1ccccc1)N1CCC2(CCN(Cc3ccccc3)CC2)CC1`, the max response turned out to be 2.36%.
On the same count and under the same terms, the same measure for `C[N+]1([O-])[C@@H]2CC(OC(=O)[C@@H](CO)c3ccccc3)C[C@@H]1[C@H]1O[C@H]12` (stereo not given in full): 26%; for `CN1CCC2(CC1)CCN(C(=O)Oc1ccccc1)CC2`: 2.61%; for `O=C(Nc1cccc(F)c1)N1CC2(CCN(C(=O)Oc3ccccc3)CC2)C1`: -9.16%.
Same read-out and setting: the figure for `CCNc1nc(Cl)nc(NC(C)C)n1` is 2.72%.
`ClC1=C(Cl)C2(Cl)C3C4CC(C5OC45)C3C1(Cl)C2(Cl)Cl` (stereo not given): the max response came out at 8.98%.
With `CN1CC[C@@]2(CCCN(C(=O)c3ccco3)C2)C1`, the max response came out at 10.7%.
On the same count and under the same terms, the figure for `CCOCN(C(=O)CCl)c1c(C)cccc1CC` is -6.11%; for `ClC(Cl)=C(c1ccc(Cl)cc1)c1ccc(Cl)cc1` it is 14.6%.
On the same count and under the same terms, the same measure for `c1cnc(N2CC[C@@]3(CCCNC3)C2)nc1`: 20.5%; for `ClC1=C(Cl)C2(Cl)C3C4C=CC(C4)C3C1(Cl)C2(Cl)Cl` (stereo not given): 9.06%.
Still for that read-out and setting: the same measure for `COc1ccccc1CN1CC[C@@]2(CCCN(C(=O)Oc3ccccc3)C2)C1`: 2.61%; for `O=C(Nc1cccc(F)c1)N1CC[C@@]2(CCCN(C(=O)Oc3ccccc3)C2)C1`: 6.61%; for `Cc1ccccc1-c1cncnc1NCCc1cnc[nH]1`: 9.82%.
Regarding `O=C(Nc1ccccc1)N1CC[C@@]2(CCCNC2)C1`, the max response turned out to be 4.57%.
The same measure, in the same setting: the same measure for `CN1CCCC2(CCN(C(=O)c3ccncc3)CC2)C1`: 15.5%; for `CC(C)CN1CCC2(CC1)CCN(C(=O)Oc1ccccc1)CC2`: -4.31%.
With `O=C(O)COc1ccc(Cl)cc1Cl`, the max response is -3.68%.
For `CC(C)CN1CC2(CCN(C(=O)c3ccncc3)CC2)C1`, the max response worked out at 11.7%.
Turning to `COC(=O)NC(=S)Nc1ccccc1NC(=S)NC(=O)OC`, the max response came out at 8.02%.
With `C/C=C/c1ccc2c(c1)OCO2`, the max response is 10.4%.
Take `N#Cc1ccc(CN2CCC3(CC2)CCN(C(=O)Oc2ccccc2)CC3)cc1`: the max response is -4.88%.
Same read-out and setting: the figure for `COP(=S)(OC)Oc1ccc([N+](=O)[O-])cc1` is 19.5%.
For the molecule `O=C(Nc1cccc(F)c1)N1CCC2(CC1)CCN(C(=O)Oc1ccccc1)CC2`, the max response is -23.3%.
Consider `N#Cc1ccc(CN2CCCC3(CCN(C(=O)Oc4ccccc4)CC3)C2)cc1`, for which the max response amounted to 11.6%.
On the same count and under the same terms, the same measure for `CS(=O)(=O)N1CCC2(CC1)CN(Cc1ccncc1)C2`: 21.7%; for `O=C(c1ccncc1)N1CCC2(CC1)CN(Cc1ccccc1)C2`: -4.26%; for `O=S1OCC2C(CO1)C1(Cl)C(Cl)=C(Cl)C2(Cl)C1(Cl)Cl` (stereo not given): -0.733%.
`C=CCc1ccc(OC)cc1`: the max response was 21.3%.
With `c1ccc(N2CC[C@@]3(CCCNC3)C2)nc1`, the max response amounted to 12.4%.
On the same count and under the same terms, the figure for `CC(C)C[C@H]1C(=O)N2CCCC2[C@]2(O)O[C@](NC(=O)[C@@H]3C=C4c5cccc6[nH]c(Br)c(c56)C[C@H]4N(C)C3)(C(C)C)C(=O)N12` (stereo not given in full) is -32%; for `c1ccc(N2CCC3(CCNCC3)CC2)cc1` it is -7.04%.
`COC(=O)N1CCC2(CCN(CC(C)C)CC2)CC1`: the max response is -7.4%.
The same measure, in the same setting: the same measure for `ClC1=C(Cl)C2(Cl)C3C(Cl)C=CC3C1(Cl)C2(Cl)Cl` (stereo not given): 11.3%; for `CNC(=O)O/N=C/C(C)(C)SC`: 14.3%.
For the molecule `c1ccc(N=Nc2ccccc2)cc1`, the max response was -21.5%.
Still for that read-out and setting: the figure for `CCc1cccc(CC)c1N(COC)C(=O)CCl` is -0.808%; for `c1cc(CN2CCC3(CCNCC3)CC2)ccn1` it is 10.7%.
With `CCNC[C@H](O)c1cccc(O)c1`, the max response is -11.3%.

The assay is the same for the next values; noted with them: Drosophila S3 cells, BODIPY lipid droplet/cell ratio, laser cytometry; measured here: lipid channel max response; cells loaded with oleic acid.
As to `N#Cc1ccc(CN2CC[C@@]3(CCCN(C(=O)Oc4ccccc4)C3)C2)cc1`, the max response was determined as 28.4%.
Regarding `O=C(Oc1ccccc1)N1CCC2(CCN(Cc3ccccc3)CC2)CC1`, the max response was 6.48%.
Same read-out and setting: the figure for `C[N+]1([O-])[C@@H]2CC(OC(=O)[C@@H](CO)c3ccccc3)C[C@@H]1[C@H]1O[C@H]12` (stereo not given in full) is 27.4%.
On the same count and under the same terms, the figure for `CN1CCC2(CC1)CCN(C(=O)Oc1ccccc1)CC2` is 7.31%; for `O=C(Nc1cccc(F)c1)N1CC2(CCN(C(=O)Oc3ccccc3)CC2)C1` it is -1.47%; for `CCNc1nc(Cl)nc(NC(C)C)n1` it is 11.1%.
The same measure, in the same setting: the figure for `ClC1=C(Cl)C2(Cl)C3C4CC(C5OC45)C3C1(Cl)C2(Cl)Cl` (stereo not given) is 15.6%; for `CN1CC[C@@]2(CCCN(C(=O)c3ccco3)C2)C1` it is 19.3%; for `CCOCN(C(=O)CCl)c1c(C)cccc1CC` it is -5.22%.
As to `ClC(Cl)=C(c1ccc(Cl)cc1)c1ccc(Cl)cc1`, the max response came to 26.1%.
The same measure, in the same setting: the figure for `c1cnc(N2CC[C@@]3(CCCNC3)C2)nc1` is 29%; for `ClC1=C(Cl)C2(Cl)C3C4C=CC(C4)C3C1(Cl)C2(Cl)Cl` (stereo not given) it is 23.4%.
Take `COc1ccccc1CN1CC[C@@]2(CCCN(C(=O)Oc3ccccc3)C2)C1`: the max response was 13.6%.
The same measure, in the same setting: the figure for `O=C(Nc1cccc(F)c1)N1CC[C@@]2(CCCN(C(=O)Oc3ccccc3)C2)C1` is 19.8%; for `Cc1ccccc1-c1cncnc1NCCc1cnc[nH]1` it is 17.7%; for `O=C(Nc1ccccc1)N1CC[C@@]2(CCCNC2)C1` it is 3%.
With `CN1CCCC2(CCN(C(=O)c3ccncc3)CC2)C1`, the max response amounted to 19.9%.
On to `CC(C)CN1CCC2(CC1)CCN(C(=O)Oc1ccccc1)CC2`, for which the max response was found to be 1.23%.
Same read-out and setting: the same measure for `O=C(O)COc1ccc(Cl)cc1Cl`: -7.52%; for `CC(C)CN1CC2(CCN(C(=O)c3ccncc3)CC2)C1`: 11.8%; for `COC(=O)NC(=S)Nc1ccccc1NC(=S)NC(=O)OC`: 10.3%.
Take `C/C=C/c1ccc2c(c1)OCO2`: the max response was determined as 20.9%.
On the same count and under the same terms, the figure for `N#Cc1ccc(CN2CCC3(CC2)CCN(C(=O)Oc2ccccc2)CC3)cc1` is -1.78%.
Regarding `COP(=S)(OC)Oc1ccc([N+](=O)[O-])cc1`, the max response is -54.1%.
Still for that read-out and setting: the figure for `O=C(Nc1cccc(F)c1)N1CCC2(CC1)CCN(C(=O)Oc1ccccc1)CC2` is -28%; for `N#Cc1ccc(CN2CCCC3(CCN(C(=O)Oc4ccccc4)CC3)C2)cc1` it is 16.3%.
Same read-out and setting: the figure for `CS(=O)(=O)N1CCC2(CC1)CN(Cc1ccncc1)C2` is 27.2%; for `O=C(c1ccncc1)N1CCC2(CC1)CN(Cc1ccccc1)C2` it is -4.05%; for `O=S1OCC2C(CO1)C1(Cl)C(Cl)=C(Cl)C2(Cl)C1(Cl)Cl` (stereo not given) it is 5.32%.
Regarding `C=CCc1ccc(OC)cc1`, the max response was 23.9%.
In the case of `c1ccc(N2CC[C@@]3(CCCNC3)C2)nc1`, the max response is 16.2%.
In the case of `CC(C)C[C@H]1C(=O)N2CCCC2[C@]2(O)O[C@](NC(=O)[C@@H]3C=C4c5cccc6[nH]c(Br)c(c56)C[C@H]4N(C)C3)(C(C)C)C(=O)N12` (stereo not given in full), the max response was -33.2%.
With `c1ccc(N2CCC3(CCNCC3)CC2)cc1`, the max response is -8.78%.
On to `COC(=O)N1CCC2(CCN(CC(C)C)CC2)CC1`, for which the max response is -4.41%.
For `ClC1=C(Cl)C2(Cl)C3C(Cl)C=CC3C1(Cl)C2(Cl)Cl` (stereo not given), the max response stood at 18.4%.
Still for that read-out and setting: the figure for `CNC(=O)O/N=C/C(C)(C)SC` is 23.9%.
Consider `c1ccc(N=Nc2ccccc2)cc1`, for which the max response was -24.4%.
`CCc1cccc(CC)c1N(COC)C(=O)CCl`: the max response is 0.291%.
Still for that read-out and setting: the same measure for `c1cc(CN2CCC3(CCNCC3)CC2)ccn1`: 18.5%.
The same measure, in the same setting: the same measure for `CCNC[C@H](O)c1cccc(O)c1`: -12.3%.
